# Screening results: PubChem BioAssay, National Center for Advancing Translational Sciences (NCATS)
# HT1080NT lethal: kills 2HG-producing HT-1080-NT fibrosarcoma cells. HT-1080-NT fibrosarcoma viability, CellTiter-Glo ATP luminescence, 48 h. Potency, µM (doses to about 46.1 µM), inactives show at the highest dose activity, negative = less viability, usual class: cytotoxic. 360,000 tested, 1.6% active. AID 686970;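 further: NT is the 2HG producing partner of a matched IDH1 knockdown line; potency means the concentration at half of the fitted maximal effect; 0% = DMSO-treated cells and -100% = media-only wells without cells; nearly all actives have a fitted effect of over 55% in size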
#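 Read-out is CellTiter-Glo luminescence after 10 minutes at room temperature, following 48 hours' compound treatment of HT-1080-NT cells (750 cells/well, RPMI, 5% FBS, 37 degrees C).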
# TDP1 cell CPT: growth inhibition of DT40 Tdp1-/-;hTDP1 cells with camptothecin (screen for TDP1 inhibitors). Potency, µM (titrated, usually from 46.2 µM), for the others: at the top dose activity change, negative = growth inhibition, hits mostly inhibitors. 420,000 tested, 12% active. AID 686979. chicken DT40 Tdp1-/-;hTDP1 cells + 20 nM CPT, ATP luminescence, 48 h; further: potency means the concentration at half of the fitted maximal effect; nearly all actives have a fitted effect of over 55% in size
#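 Chicken DT40 Tdp1-/- cells stably complemented with human TDP1 were seeded at 400 cells/well in medium containing 20 nM camptothecin, exposed to pin-transferred compounds, and grown at 37 °C for at least 48 hr. Viability was read as ATP luminescence.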
# IL-1B inflam inh: inhibitors of inflammasome signaling (IL-1 beta secretion); THP-1 LPS/ATP IL-1B secretion, AlphaLISA, 16 h; active compounds read low; activity change, % at 57.5 µM; 360,000 tested, 4.7% active; in the data active means activity change below about -50%; inconclusive means mostly about -30% to -49%
#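 THP-1 cells pretreated 1 hr with compounds (up to 57.5 uM final), then stimulated with LPS (250 ng/mL final) plus ATP (1.25 mM final); secreted IL-1B measured by AlphaLISA after 16 hr, decreased signal indicating inhibition.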
# DT40 TDP1 no CPT: qHTS for Inhibitors of human tyrosyl-DNA phosphodiesterase 1 (TDP1): qHTS in cells in absence of CPT. DT40 Tdp1-/- hTDP1 cells, no CPT, ATP luminescence, 48 h. Potency, µM (series often up to 46.2 µM), inactives show top-dose activity change, negative = growth inhibition, hits mostly inhibitors. 420,000 tested, 15% active. AID 686978, 2013; further: potency means the concentration at half of the fitted maximal effect; nearly all actives have a fitted effect of over 55% in size
#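 Growth kinetics read by CellTiter-Glo luminescence after ≥48 hr at 37 °C. Cells: DT40 Tdp1-/- stably carrying human TDP1, 400 per well, compound exposure in the absence of CPT (DMSO vehicle).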
# HT1080 IDH1KD tx: kills HT-1080 cells with IDH1 knockdown; HT-1080 IDH1 knockdown viability, ATP luminescence, 48 h; Potency, µM (titrated, usually from 46.1 µM), for inactives: at the top dose activity, negative = toxicity, most hits filed as cytotoxic; AID 686971; 360,000 tested, 2% active;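 further: potency means the concentration at half of the fitted maximal effect; 0% = DMSO wells and -100% = cell-free medium wells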
#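 HT-1080-IDH1KD cells (IDH1 knocked down), 750/well in RPMI with 5% FBS, treated with compound 48 h at 37 degrees C. Viability by CellTiter-Glo luminescence, normalised to DMSO and no-cell wells; concentration-response curves classed.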
# 12-LOX inh: ALOX12 (human) lipoxygenase inhibition. P18054. purified 12hLO, xylenol orange hydroperoxide absorbance. Potency, µM (highest dose often 108 µM), without a hit: at the highest dose activity change, negative = inhibition, hits mostly inhibitors. 580,000 tested, 1.1% active. AID 1671190; further: potency means the concentration at half of the fitted maximal effect
# Target sequence (P18054 whole entry, looked up): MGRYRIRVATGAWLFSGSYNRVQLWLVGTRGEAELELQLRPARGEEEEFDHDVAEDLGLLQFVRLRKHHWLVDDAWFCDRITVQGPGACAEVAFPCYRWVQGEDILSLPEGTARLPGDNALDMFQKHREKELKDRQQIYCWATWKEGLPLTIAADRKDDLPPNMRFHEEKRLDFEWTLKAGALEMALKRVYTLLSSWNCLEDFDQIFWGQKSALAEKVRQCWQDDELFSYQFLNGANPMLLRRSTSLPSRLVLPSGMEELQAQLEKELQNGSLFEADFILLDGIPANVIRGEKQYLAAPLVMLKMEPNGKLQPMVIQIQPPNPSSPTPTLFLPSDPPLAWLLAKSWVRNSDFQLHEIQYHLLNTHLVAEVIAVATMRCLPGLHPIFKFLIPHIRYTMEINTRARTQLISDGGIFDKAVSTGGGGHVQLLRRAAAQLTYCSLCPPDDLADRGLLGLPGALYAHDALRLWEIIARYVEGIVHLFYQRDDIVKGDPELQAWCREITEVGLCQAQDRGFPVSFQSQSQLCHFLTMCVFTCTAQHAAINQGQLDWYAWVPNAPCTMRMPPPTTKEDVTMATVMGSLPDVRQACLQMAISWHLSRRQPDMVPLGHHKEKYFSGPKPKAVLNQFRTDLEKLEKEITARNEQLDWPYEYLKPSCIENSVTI
#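 Purified human 12hLO (150 nM final) in 25 mM Hepes, 0.01% Triton X-100, pH 7.0 was preincubated 15 min at room temperature with compound. Then 40 uM arachidonic acid was added, 30 min. Hydroperoxide was read by Fe-XO absorbance ratio 573/405 nm.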
# The depositor's hits bear a star; ? = inconclusive; / = no result given; [ ] = remark or other dose. Shown is part of a subset that was picked to be rich in hits. Unless noted, the call rests on the fitted dose curve; in most records, active means well fitted curve in the direction sought with a large enough effect; inconclusive means small, poorly fitted or top-dose-only effect, or another doubt; inactive means no such curve, though single readings can be large; an effect the other way counts as inactive or inconclusive. Unless noted, on the % scale 0 is the no-effect control and ±100 the full control effect.
SMILES,HT1080NT lethal,TDP1 cell CPT,IL-1B inflam inh,DT40 TDP1 no CPT,HT1080 IDH1KD tx,12-LOX inh
CC1=NOC2(CCN(CCC(C)C)C2)C1 (stereo not drawn),/,/,/,/,/,60%[176 µM]
CCOC(=O)c1c(C)n(Cc2ccccc2)c2ccc(OCC(O)CN3C(=O)CNC3=O)cc12 (stereo not drawn),0%,?,-26,15µM*,-4%,6%[57.4 µM]
CN1CCN(C(=O)Cc2c[nH]c3ncc(-c4ccc(CO)cc4)cc23)CC1,/,/,/,/,/,5%[176 µM]
CC[C@]1(C(=O)OC)[C@H]2C(=O)N(Cc3ccccc3)C(=O)[C@H]2[C@H]2CN=C(SCc3ccc(C(=O)OC)cc3)N21,4%,21µM*,19,?,-1%,-17%
CCCCn1c(C)c(C(=O)OCC)c2cc(OC)ccc21,/,/,/,/,/,8%
O=C1c2cc([N+](=O)[O-])ccc2-c2ncccc21,-8%,?,5,?,-2%,38%
CCCSc1ncc(Cl)c(C(=O)N(Cc2ccccc2)c2ccc(OC)cc2)n1,/,7.3µM*,/,4.6µM*,/,-22%
COc1ccc(CNC[C@H]2C[C@@H]3CCN2C[C@@H]3c2cc(C3CCCCC3)nn2C)cc1,/,/,/,/,/,42%[176 µM]
CCCCOc1ccc(CN2C(=O)C(=O)c3cc(C)ccc32)cc1OC,/,1µM*,/,0.73µM*,/,?
COc1ccc(CNCCc2ccc(Cl)cc2Cl)cc1,2%,-1%,-3,-21%,9%,8%
COc1cc(C2C(C#N)=C(N)OC3=C2C(=O)CC(C)(C)C3)ccc1OC(=O)N1CCOCC1 (stereo not drawn),11%,-3%,14,-15%,?,-13%
O=C(NCCN1CCC2(CC1)C(=O)NCN2c1ccccc1)c1cccc2c1-c1ccccc1C2=O,/,/,/,/,/,6%
CC(=O)c1cccc(-c2ccnc3c2CC(C(=O)NCCc2ccccc2)O3)c1 (stereo not drawn),?,4.6µM*,93,3.7µM*,?,3%
CCOC(=O)[C@]12Cc3cc4ccccc4cc3[C@H]1N(Cc1ccccc1)C(=O)c1cc(OC)ccc12,21µM*,8.2µM*,-109*,6.5µM*,15µM*,?
O=C1NC(=S)NC(=O)C1=Cc1c(Cl)cccc1Cl,-3%,10µM*,-99*,16µM*,-23%,?
CCCOC(=O)c1ccc(Oc2coc3cc(OC(=O)N(C)C)ccc3c2=O)cc1,/,/,/,/,/,17%
COc1cccc(NC(=O)C2CCN(S(=O)(=O)c3cc(-c4noc(C)n4)ccc3C)CC2)c1,/,18µM*,/,18µM*,/,-28%
CCn1cc(C(=O)OC(C)C(=O)NC(=O)NC(C)(C)C)c2ccccc21 (stereo not drawn),/,/,/,/,/,3%
COC(=O)[C@@H]1N=C(c2ccc(OC)cc2)O[C@]12C(=O)N(C)c1cccc(Cl)c12,18%,9%,0,-19%,1%,-2%
O=C1c2ccccc2-c2cc3ccccc3cc21,5%,-25%,-9,?,-2%,?
Oc1ccc(CCNCc2cc3c(cc2Br)OCO3)cc1,-6%,?,?,29µM*,-29%,-3%
Cc1ccccc1OCCNc1ccc([N+](=O)[O-])c2cccnc12,/,/,/,/,/,16%
NS(=O)(=O)c1ccc(CCNc2ccn3nc(-c4cccc(C(F)(F)F)c4)cc3n2)cc1,?,?,-20,?,-27%,0%
Cc1cccc(NC(=O)c2ccc(F)c(S(=O)(=O)N3CCN(c4ccc(F)cc4)CC3)c2)c1,/,?,/,16µM*,/,?
Cc1ccc(-c2nn(Cc3ccccc3)cc2C=O)cc1C,-4%,?,-22,16µM*,-2%,-4%
